Assay results taken from the supplement of paper PMC3724861.
This excerpt belongs to a sample that is enriched for hits. The true hit rate is not given.

The sequences below were run on T1, Caupolican (Caup) homeodomain DNA-binding domain (assay: PBM E-score (8-mer, recovered from the published 9-mer minima) (E-score (dimensionless, -0.5 to 0.5)); Drosophila protein; higher = stronger relative binding preference, active = 0.31 or more).
T1 sequence: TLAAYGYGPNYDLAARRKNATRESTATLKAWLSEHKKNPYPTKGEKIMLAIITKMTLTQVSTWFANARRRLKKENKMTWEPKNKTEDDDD
Description: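 Protein binding microarray (PBM): in vitro transcribed/translated Caupolican (Caup) homeodomain DNA-binding domain (residues 214-303) applied at 100 nM to a universal 8-mer PBM array (Agilent AMADID 015681). The 8-mer enrichment score (E-score, range -0.5 to 0.5) was computed, and each 9-mer score is the minimum E-score of its two constituent 8-mers. The E-score is the same for a 9-mer and its reverse complement; 0.31 is the stated binding threshold.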
CCAAGTAC was tested, and the “PBM E-score” value was 0.0484 (inactive). For GATCTACA, the “PBM E-score” value was 0.145 (inactive). GATGTCCA was tested, and the “PBM E-score” value was 0.195 (inactive). In the case of GTTACAAA, the “PBM E-score” value is reported as 0.285 (inactive). CCAAGATA was tested, and the “PBM E-score” value was 0.106 (inactive). With AATTAACC the “PBM E-score” value was 0.0386 (inactive). In the case of CATATCAG, the “PBM E-score” value is reported as 0.0708 (inactive). With ACGACAGT the “PBM E-score” value was 0.094 (inactive). CACAAGGA was tested, and the “PBM E-score” value was 0.109 (inactive). For GTGACATA, the “PBM E-score” value was 0.312 (active). CAACAACA was tested, and the “PBM E-score” value was 0.408 (active). With CCCCTGAG the “PBM E-score” value was -0.149 (inactive). With AAACATAC the “PBM E-score” value was 0.292 (inactive). For GTTAAAGA, the “PBM E-score” value was 0.0986 (inactive). For AGCGACAC, the “PBM E-score” value was 0.188 (inactive). For TATGTAGA, the “PBM E-score” value was 0.226 (inactive). In the case of AAAGTTGG, the “PBM E-score” value is reported as 0.0235 (inactive). With TACATTCA the “PBM E-score” value was 0.232 (inactive). In the case of ATACATGG, the “PBM E-score” value is reported as 0.422 (active). With ACAAGATA the “PBM E-score” value was 0.342 (active). For AGATTTGA, the “PBM E-score” value was 0.0967 (inactive). In the case of TATATATA, the “PBM E-score” value is reported as 0.216 (inactive). ATGTAAAT was tested, and the “PBM E-score” value was 0.352 (active). In the case of GTAAACAA, the “PBM E-score” value is reported as 0.321 (active). For CAAGAGAG, the “PBM E-score” value was -0.0747 (inactive). For AGGTTCAC, the “PBM E-score” value was -0.0392 (inactive). In the case of TACAATGA, the “PBM E-score” value is reported as 0.266 (inactive). AAAACATT was tested, and the “PBM E-score” value was 0.252 (inactive). ATGTCATC was tested, and the “PBM E-score” value was 0.306 (inactive). With CGTTGTAG the “PBM E-score” value was 0.154 (inactive). For GGCATGCA, the “PBM E-score” value was 0.0214 (inactive). AGACCCGA was tested, and the “PBM E-score” value was -0.108 (inactive). In the case of CTTCCGGA, the “PBM E-score” value is reported as -0.173 (inactive). In the case of GATTACTA, the “PBM E-score” value is reported as 0.184 (inactive). With GACTTGCA the “PBM E-score” value was 0.0909 (inactive). For AAAGCCGA, the “PBM E-score” value was -0.139 (inactive). With CCTGGTGA the “PBM E-score” value was -0.102 (inactive). With CGCGGGTC the “PBM E-score” value was -0.163 (inactive). With GTCGCCAA the “PBM E-score” value was -0.0201 (inactive). GATTACCA was tested, and the “PBM E-score” value was 0.0721 (inactive). With ATACATCC the “PBM E-score” value was 0.276 (inactive). In the case of GAACTACA, the “PBM E-score” value is reported as 0.314 (active). For GAAACATA, the “PBM E-score” value was 0.258 (inactive). GGGTCAAA was tested, and the “PBM E-score” value was -0.108 (inactive). With CTAGGAGC the “PBM E-score” value was -0.193 (inactive). With CGTGCTGA the “PBM E-score” value was 0.0459 (inactive). In the case of AAGTGTAT, the “PBM E-score” value is reported as 0.144 (inactive). For CGTCGGCC, the “PBM E-score” value was -0.224 (inactive). For GCATGACA, the “PBM E-score” value was 0.21 (inactive). For AACACCTA, the “PBM E-score” value was 0.183 (inactive). With ACATGCGT the “PBM E-score” value was 0.346 (active). For AAACACAA, the “PBM E-score” value was 0.27 (inactive). With GTTGTCTA the “PBM E-score” value was 0.321 (active). In the case of AACGTGTA, the “PBM E-score” value is reported as 0.371 (active). ATTACAAC was tested, and the “PBM E-score” value was 0.37 (active). For CGTAGACA, the “PBM E-score” value was 0.122 (inactive). In the case of AGGTGTTG, the “PBM E-score” value is reported as 0.125 (inactive). CCTGTACC was tested, and the “PBM E-score” value was 0.11 (inactive). With AGCGACAA the “PBM E-score” value was 0.228 (inactive). ATCAGTCC was tested, and the “PBM E-score” value was -0.143 (inactive). With AAATACAT the “PBM E-score” value was 0.338 (active). AGACATTA was tested, and the “PBM E-score” value was 0.201 (inactive). For CATGTACG, the “PBM E-score” value was 0.409 (active). In the case of CCGAGAAC, the “PBM E-score” value is reported as -0.0456 (inactive). ATGTCAAA was tested, and the “PBM E-score” value was 0.359 (active). With TTACTCAA the “PBM E-score” value was 0.0597 (inactive). TGTCATAA was tested, and the “PBM E-score” value was 0.338 (active). For ACATGCAT, the “PBM E-score” value was 0.376 (active). For ATACATAG, the “PBM E-score” value was 0.292 (inactive). CACGGTCC was tested, and the “PBM E-score” value was -0.0957 (inactive). For TCATTTAA, the “PBM E-score” value was 0.167 (inactive). For TAAACGCA, the “PBM E-score” value was 0.034 (inactive). With CTACAACA the “PBM E-score” value was 0.332 (active). CTGTAATA was tested, and the “PBM E-score” value was 0.193 (inactive). GAGTTATC was tested, and the “PBM E-score” value was 0.0344 (inactive). With ATGTGTGG the “PBM E-score” value was 0.0766 (inactive). GCAGTGAC was tested, and the “PBM E-score” value was -0.0444 (inactive). In the case of GAACACGC, the “PBM E-score” value is reported as 0.254 (inactive). With GTGTATGA the “PBM E-score” value was 0.249 (inactive). With CGAACACG the “PBM E-score” value was 0.258 (inactive). With TCTGTTAA the “PBM E-score” value was 0.173 (inactive). In the case of ATATTACC, the “PBM E-score” value is reported as 0.186 (inactive). In the case of CCATGGCA, the “PBM E-score” value is reported as -0.0986 (inactive). ATATCTAC was tested, and the “PBM E-score” value was 0.166 (inactive). ACAATTCG was tested, and the “PBM E-score” value was 0.163 (inactive). For ACGTCACG, the “PBM E-score” value was 0.0623 (inactive). With ACCTTCGT the “PBM E-score” value was -0.0522 (inactive). With CTCTGTAA the “PBM E-score” value was 0.12 (inactive). In the case of GTATGTGA, the “PBM E-score” value is reported as 0.193 (inactive). In the case of CTGGTAAC, the “PBM E-score” value is reported as 0.115 (inactive). For GATAATCA, the “PBM E-score” value was 0.0651 (inactive). With ACAAGACA the “PBM E-score” value was ≥ 0.352 (active). For CGTGTCAG, the “PBM E-score” value was 0.276 (inactive). GGGATTGA was tested, and the “PBM E-score” value was -0.0471 (inactive). For AAATATGC, the “PBM E-score” value was 0.00511 (inactive). ACAAACAC was tested, and the “PBM E-score” value was 0.301 (inactive). With TCTGTAAA the “PBM E-score” value was 0.0832 (inactive). With CCATGTTA the “PBM E-score” value was 0.406 (active). With AATCATGG the “PBM E-score” value was 0.0994 (inactive). GTGTTATA was tested, and the “PBM E-score” value was 0.334 (active). For CTTATTGA, the “PBM E-score” value was 0.0828 (inactive). ACCCCGAA was tested, and the “PBM E-score” value was -0.106 (inactive). GTGGTTGA was tested, and the “PBM E-score” value was 0.0698 (inactive). TACATGCA was tested, and the “PBM E-score” value was 0.371 (active). TGTTGTAA was tested, and the “PBM E-score” value was 0.377 (active). For GTTGTTTA, the “PBM E-score” value was 0.343 (active). ACTATGTC was tested, and the “PBM E-score” value was 0.302 (inactive). In the case of TAGTACAA, the “PBM E-score” value is reported as 0.38 (active). For AATTACAT, the “PBM E-score” value was 0.385 (active). GAAGATGC was tested, and the “PBM E-score” value was -0.152 (inactive). For GTGTAAGA, the “PBM E-score” value was 0.224 (inactive). For CCATGTCC, the “PBM E-score” value was 0.292 (inactive). For AGGACAAG, the “PBM E-score” value was 0.254 (inactive). In the case of CTATGCTC, the “PBM E-score” value is reported as 0.0374 (inactive). In the case of ATTACATC, the “PBM E-score” value is reported as 0.374 (active). GCAAGCAA was tested, and the “PBM E-score” value was -0.0127 (inactive). For CTTACATA, the “PBM E-score” value was 0.288 (inactive). ATACAATA was tested, and the “PBM E-score” value was 0.26 (inactive). With ACATGTAT the “PBM E-score” value was 0.469 (active). CTACTACA was tested, and the “PBM E-score” value was 0.305 (inactive). CTATTGTC was tested, and the “PBM E-score” value was 0.0455 (inactive). In the case of ACGTACAT, the “PBM E-score” value is reported as 0.337 (active). CTCTGAAG was tested, and the “PBM E-score” value was -0.17 (inactive). With AACAAGTT the “PBM E-score” value was 0.33 (active). TAATTATA was tested, and the “PBM E-score” value was 0.234 (inactive). In the case of CTATGTAC, the “PBM E-score” value is reported as 0.381 (active). For GCATGGAA, the “PBM E-score” value was -0.00398 (inactive). For AAAAAAGA, the “PBM E-score” value was -0.0444 (inactive). In the case of ACTAGCCA, the “PBM E-score” value is reported as 0.0322 (inactive). With GAGCATGA the “PBM E-score” value was 0.0786 (inactive). CACATGCA was tested, and the “PBM E-score” value was 0.166 (inactive). With GGGGTAAC the “PBM E-score” value was -0.00369 (inactive). AGATGTCA was tested, and the “PBM E-score” value was 0.279 (inactive). AGATGTAT was tested, and the “PBM E-score” value was 0.29 (inactive). AAAACATG was tested, and the “PBM E-score” value was 0.419 (active). With AATGTCGG the “PBM E-score” value was 0.119 (inactive). In the case of GCGGGTAA, the “PBM E-score” value is reported as -0.02 (inactive). In the case of CATGTCAA, the “PBM E-score” value is reported as 0.422 (active). For ATCCCGAC, the “PBM E-score” value was -0.0204 (inactive). In the case of ATCCAGAC, the “PBM E-score” value is reported as -0.00977 (inactive). With GATAAGGA the “PBM E-score” value was 0.0879 (inactive). With ATTTACAC the “PBM E-score” value was 0.259 (inactive). AGTTTCAG was tested, and the “PBM E-score” value was -0.0628 (inactive). In the case of ACGCCTAA, the “PBM E-score” value is reported as 0.0349 (inactive). For CCCTGTAA, the “PBM E-score” value was 0.161 (inactive). ACCAAGTA was tested, and the “PBM E-score” value was 0.0922 (inactive). For GTCATGAA, the “PBM E-score” value was 0.0353 (inactive).
